Laboratory results taken from ChEMBL document CHEMBL3988442, “University of Dundee, Small-Polar-MMV Screening Library” (2021).
About 950 (1.4%) of roughly 69,000 compounds showed an effect of 50% or more. Shown is part of a subset that was picked to be rich in strong results.

Each compound was assayed on Mycobacterium tuberculosis (assay: Cornell M. t heat shock assay; also: in the data most compounds retested in dose-response had high values).
Format: functional, organism-based
Parameters: dose or concentration left out as unconfirmed

SMILES	Percent Effect [%]
CN(C)C(C(=O)N1CCSCC1)c1ccccc1F (stereo unspecified)	7.911
Cc1noc(NC(=O)c2ccc(Br)o2)n1	-6.271
CCN1CCC2(CC1)OCCN2C(=O)c1ccc(OC)c(Cl)c1.Cl	7.471
Cc1cc2cccc(NC(=O)N3CC[C@@H]4CC[C@H](C3)N4C)c2o1	25.84
CN(C)c1ncc(-c2cc(C(=O)NCCO)n(CC3CC3)c2)cn1.O=C(O)C(F)(F)F	-4.821
Cc1cnc(CN(C)C2CCN(CC(=O)Nc3nccs3)C2)o1 (stereo unspecified)	66.08
COc1ccc(CC(=O)NCC(O)c2sccc2C)cc1OC (stereo unspecified)	0.2606
O=C(CN1C(=O)CCNC1=O)N1CCC(c2ccc(F)cc2)C1 (stereo unspecified)	18.83
CC(C)CN1C[C@H]2CCN(Cc3cccnc3)CC[C@H]2S1(=O)=O.O=C(O)C(F)(F)F.O=C(O)C(F)(F)F	-7.462
CCCn1ncc(-c2ccnc(NC3CCSC3)n2)c1C (stereo unspecified)	-0.2299
CCN(Cc1noc(C)n1)C(=O)CCn1c(C)cc2ccccc21	72.72
Cl.Cl.Cn1cc(C(=O)NCc2cncc3c2CCN(c2ccccn2)C3)cn1	-14.06
c1cnnc(N2CCCC2CNCc2nc(-c3ccco3)no2)c1 (stereo unspecified)	13.72
Cc1nnc(N2CCCC3(CN(Cc4ccc(F)cc4)CCO3)C2)o1.O=C(O)C(F)(F)F (stereo unspecified)	-29.82
Cl.Cl.Clc1cccc(C[C@@H]2NCCC[C@@H]2Nc2cccc(Cl)c2)c1	105.7
Cc1nc(-c2ccc(F)cc2)cc(C2CCNCC2)n1	-9.323
Cl.Cn1nc(C2CCCN(Cc3cccs3)C2)c2nccnc21 (stereo unspecified)	1.565
CC(C)c1nc(CNC2CCCN(c3cccnn3)C2)no1 (stereo unspecified)	-11.29
O=C1CN(Cc2nnc(-c3ccc(Br)o3)o2)CCN1	51.83
O=C(NCc1ccco1)c1cc(N2CC[C@@H](O)C2)ccn1	1.104
CCOC1COC2(CCN(Cc3cccnc3OC)CC2)C1.O=C(O)C(F)(F)F.O=C(O)C(F)(F)F (stereo unspecified)	16.61

SMILES	Percent Effect [%]
COC(=O)N1CCC(Nc2cccc(F)c2C(C)=O)C1 (stereo unspecified)	10.56
CC(C)OCc1ncn2c1CN(Cc1cccs1)CCC2.O=C(O)C(F)(F)F	-1.604
Cc1ccccc1Oc1ncccc1CNS(=O)(=O)N(C)C	-10.74
CC(C)(C(=O)NCC(N)=O)c1ccccc1F	8.109
Cc1cccc(-c2ccc(C(=O)N3CCSCC3)c(=O)[nH]2)c1	96.07
CCC(CNC(=O)c1ccccn1)N1CCc2ccccc2C1 (stereo unspecified)	64.91
CN(C)CCN(C(=O)Cc1ccc2c(c1)OCCO2)C1CCN(C)CC1.O=C(O)CC(O)(CC(=O)O)C(=O)O	-33.14
CC(C)c1cc(CN2CCC(N)CC2)no1	-1.347
COc1cccc(OC)c1CNC(Cc1ccsc1)c1ccc(C)cn1 (stereo unspecified)	103.5
COCC1CN(c2ncc(F)cn2)Cc2cnn(C)c21.O=C(O)C(F)(F)F.O=C(O)C(F)(F)F (stereo unspecified)	9.404
CCc1ccc(CN(C)Cc2nc(-c3cnccn3)no2)nc1	20.61
O=C(NC[C@H]1CC[C@H](c2ccnc3ncnn32)CC1)C1CC1	14.38
Cc1ccc(C(N)c2cccc(S(C)(=O)=O)c2)c(C)c1.Cl (stereo unspecified)	1.87
Cc1nc(-n2nc(-c3cccs3)cc2N)[nH]c(=O)c1C	103.7
O=C(O)C(F)(F)F.O=C(O)C(F)(F)F.O=C(O)C(F)(F)F.c1cncc(CN2CCC3(CC2)CC(c2cccnc2)CO3)c1 (stereo unspecified)	-27.59
CC(=O)N1N=C(c2ccncc2)OC1C(=O)N(C)CCc1ccccc1 (stereo unspecified)	106
CC1c2ncc(Cn3cccn3)n2CCN1c1ncccn1.O=C(O)C(F)(F)F (stereo unspecified)	40.47
CC1(c2ccccc2)CCCN(Cc2nnc(-c3cccnc3)o2)C1 (stereo unspecified)	31.3
O=C(O)C(F)(F)F.c1csc(CN2Cc3nccn3CC(Cn3cncn3)C2)c1 (stereo unspecified)	-12.15
COc1ccc(Cl)cc1CNCCCn1ccnc1	13.48
CN(C)Cc1cc(C2CCN(C(=O)C3CC34CCC4)CC2)nn1C.Cl (stereo unspecified)	-10.56

SMILES	Percent Effect [%]
O=C(C1CC(F)(F)C1)N1C[C@@H]2CN(CC3CC3)CCO[C@@H]2C1.O=C(O)C(F)(F)F	-22.01
Cc1cc(CN2CCCC2c2noc(C3CC3)n2)c2ccccc2n1 (stereo unspecified)	31.64
CCNc1ncc(CN(CCN(C)C)Cc2ccc(C)s2)cn1	2.161
COc1nn(C)c2c1CCCN(C(=O)c1cccc3cccnc13)C2.O=C(O)C(F)(F)F	-1.629
CCC(CN1CCCC1)NC(=O)C1(c2cccc(F)c2)CC1.O=C(O)CC(O)(CC(=O)O)C(=O)O (stereo unspecified)	-3.287
Cc1oncc1C(=O)NCc1cc(=O)n2c(n1)CN(CC(C)C)CCC2.O=C(O)C(F)(F)F	-11.26
O=C(CCc1ccsc1)NCC1CCN(c2ccccc2)C1 (stereo unspecified)	105.9
O=C(O)C(F)(F)F.O=C(O)C(F)(F)F.O=C(O)C(F)(F)F.c1ccc(CN2CC[C@@H]3O[C@@H](COCCN4CCCC4)CC[C@@H]32)nc1	-2.857
O=C(O)C(F)(F)F.O=C(O)C(F)(F)F.O=C1COC2(CCN(Cc3ccncc3)CC2)CN1c1ccccc1	-2.605
O=C(c1cnc(-c2noc3cc(N4CCCC4)ccc23)s1)N1CCCC1	-6.808
COc1ncccc1CN1C[C@H]2CCN(c3ccc(C)nn3)C[C@H]2C1.O=C(O)C(F)(F)F	16.3
CCc1cc(C(F)(F)F)n2nc(C3CCCN3C3CCSCC3)cc2n1.O=C(O)CC(O)(CC(=O)O)C(=O)O (stereo unspecified)	5.555
Cn1nnc2c1CCN(Cc1nccs1)C2COCc1ccccc1.O=C(O)C(F)(F)F (stereo unspecified)	7.839
CCC(C)N1Cc2c(C(=O)N3CCOCC3)nn(C)c2C1.O=C(O)C(F)(F)F (stereo unspecified)	-5.344
COCCN1CCO[C@H]2CN(Cc3cccc(C)n3)C[C@H]21.O=C(O)C(F)(F)F.O=C(O)C(F)(F)F	-1.731
COCCNC(=O)c1ccc2ccc(N(C)CC3CC3)n2c1	24.26
COc1cc(C(=O)Nc2nc(C)no2)cc(Cl)c1OC	101
CC(=O)N1CCC[C@@H](NCc2cccc(F)c2)[C@@H]1c1ccc(C)s1.Cl	4.639
Cc1nc(Nc2cnccn2)cc(C2CCCN2)n1.Cl (stereo unspecified)	-30.38
